Only a selection was taken, and hits are over-represented in it overall.
Pf Dd2 inh: inhibitors of Plasmodium falciparum Dd2 growth; P. falciparum Dd2 growth, SYBR Green, 72 h; Potency, µM (highest dose often 28.9 µM), actives largely listed as inhibitors; 4.3% of 120,000 active; AID 1347417; active = well fitted inhibition curve with a large enough effect; also: nearly all actives have a fitted effect of over 65% in size
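Readout: SYBR Green fluorescence, 485 nm excitation, 535 nm emission, after ~16 h lysis at 37C. Before that, Dd2-infected red cells (2.5% hematocrit) grew 72 h with compound, 29 uM top final concentration.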
A number is an active result; - = inactive; [ ] = dose if it differs, or a comment.

SMILES | Pf Dd2 inh
CCCOc1cc(C)c2c(c1C)C[C@H]([C@H](C)C(=O)NCCOC)CC2 | -
O=C(c1ccco1)N1CC(Oc2ccccc2-c2nc(-c3ccccc3)no2)C1 | 4µM
N#Cc1c(Nc2cccc(F)c2)sc(C(=O)c2ccc(Cl)cc2)c1N | -
CN(c1ccccc1)c1ccc2nnc(-c3cc(C(=O)NC4CCOCC4)ccn3)n2n1 | -
CC(C)=CCn1c(-c2ccccc2Cl)cn2cc(C(=O)NCC(C)O)nc2c1=O (centres undefined) | 10µM
CN1c2cc(C(=O)Nc3cc(F)ccc3F)ccc2C(=O)N2CCCCCC21 (centres undefined) | -
Cc1ccc(-c2noc([C@@H]3C[C@H](NS(=O)(=O)c4ccc5ccccc5c4)CN3C)n2)cc1 | -
O=C(NC1(c2cc(F)ccc2F)CC1)[C@H]1CCC[C@H](O)C1 | -
COc1ccc2[nH]c(C(=O)N3CCC4(CC3)c3nc[nH]c3CCN4C)cc2c1 | -
COCc1nc(-c2ccc(OC3CN(C(=O)c4ccc(OC)nc4)C3)cc2)no1 | -
CCN(CC)S(=O)(=O)c1ccc(-c2nc(C)ccc2OC)cc1 | -
Cc1ccc(S(=O)(=O)N2[C@@H]3CC[C@H]2CC(NC(=O)c2ccncc2)C3)c(C)c1 (some centres undefined) | -
COc1ccc(-c2noc(-c3cccn3CC(=O)Nc3cc(Cl)c(OC)cc3OC)n2)cc1F | -
O=C(NCCCN1CCCCCC1)C1CCN(C(=O)N2CC3CC(C2)[C@H]2CCCC(=O)N2C3)CC1 (some centres undefined) | -
CCc1ccccc1NC(=O)c1c(NC(=O)c2ccccc2)sc2c1CCCC2 | -
CCOC(=O)c1ccc(N2C(=O)c3[nH]nc(-c4ccc(OCC)cc4)c3C2c2cccs2)cc1 (centres undefined) | 2.8µM
CCC(=O)N1CCc2cc(S(=O)(=O)NC(C(=O)NCc3ccccc3Cl)C(C)C)ccc21 (centres undefined) | -
CC(CCc1ccccc1)NC(=O)c1ccc(CN2C(=O)NC3(CCOCC3)C2=O)cc1 (centres undefined) | -
Cc1cnc(CC2CCN(C(=O)Nc3ccccc3)C2)n1CC1CC1 (centres undefined) | -
CC1=C[C@@H](CNC(=O)c2cccnc2)[C@H](C(C)C)C[C@H]1CC(=O)NCc1ccccn1 | -
COc1ccc(-c2cc(N3CCCC(NC(=O)c4ccccc4)C3)n[nH]2)cc1 (centres undefined) | -
Cc1ccc(Cl)cc1NC(=O)C1CCC(CNS(=O)(=O)c2cccc3nsnc23)CC1 (centres undefined) | 3.55µM
COc1ccccc1OCc1cc(C(=O)N2CCCN3CCC[C@H]3C2)n[nH]1 | -
COc1ccc(C(=O)NC2CCN(c3ccc(=O)n(C)n3)CC2)cn1 | -
CCOC(=O)c1c(NC(=O)c2ccc(S(=O)(=O)N3CCC(C)CC3)cc2)sc2c1CCN(CC)C2 | 8.9µM
SMILES | Pf Dd2 inh
Cc1ccccc1Nc1sc(C(=O)c2ccc3c(c2)OCO3)c(N)c1S(=O)(=O)c1ccccc1 | -
COCCN1C(=O)c2ccccc2C(C(=O)Nc2cc(C)ccc2OC)C12CCCCC2 (centres undefined) | 10µM
CC(C)NC(=O)c1ccc2c(c1)N(Cc1cccc(Cl)c1)C(=O)c1ccccc1S2=O (centres undefined) | -
CCOc1cc(C2c3c(oc4ccccc4c3=O)C(=O)N2Cc2ccc(OC)cc2)ccc1O (centres undefined) | -
Cc1ccccc1NC(=O)Cn1nc2c(cc1=O)CCCCC2 | -
CCc1noc(-c2cn(C3CCCN(C(=O)c4cc(OC)cc(OC)c4)C3)nn2)n1 (centres undefined) | -
CCc1nc2c(c(-c3ccc(OC)cc3)n1)CN([S+](=O)([O-])c1cccc(OC)c1)CC2 | -
CCN(C(=O)c1cc2c(Cl)nc3ccccc3c2s1)c1cccc(Cl)c1 | 10µM
Cc1ccc(C)c(C(=O)NCc2nnc3cc(-c4nc(C(C)C)no4)ccn23)c1 | -
Cc1ccc(F)c(OC2(C(=O)O)CCN(S(=O)(=O)c3cnn(C)c3)CC2)c1 | -
O=C(NC1CCCCC1)c1ccc2c(c1)N(Cc1ccc(F)cc1)C(=O)c1ccccc1S2(=O)=O | -
O=C(O)c1ccc2c(c1)N(C(=O)c1ccc(F)cc1)CC2 | -
CC(=O)NC[C@H]1O[C@H](Cc2cc(-c3ccc(F)cc3)on2)CC[C@@H]1O | -
CN1C[C@@H]2CCCN3CCC[C@@H]([C@H]23)[C@H]1CCCC(=O)NCCC1=CCCCC1 | -
COC(=O)[C@@H]1Cc2c([nH]c3ccccc23)[C@H]2C[C@H](N3CCCCC3)C[C@@H](c3ccccc3F)N21 | 1.4µM
O=C(CC1N=C2c3ccccc3N=C(SCc3cccc(F)c3)N2C1=O)NCc1cccs1 (centres undefined) | -
Cc1ncc(CN2CCC(C(=O)Nc3cccc(-c4cc5ccccc5[nH]4)c3)CC2)cn1 | 8.9µM
COc1ccccc1-c1nccc2c(=O)cc(N3CCOCC3)oc12 | -
COC(=O)c1ccc2nc(C[C@@H]3C[C@@H](C(C)C)[C@H](CNC4CCN(C)CC4)C=C3C)[nH]c2c1 | 3.2µM
CN1CC(=O)N(C2CCC2)Cc2c1ncnc2N1CCCC1 | -
CCn1c(=O)c2cc(C(=O)NCCCN3CCC(C)CC3)sc2c2ccccc21 | -
COc1cccc(-c2nn(C)c3sc(C(=O)NCc4cc(OC)ccc4OC)cc23)c1 | -
Nc1cc(=O)nc(SCC(=O)Nc2ccc(F)cc2)n1CCc1ccccc1 | -
CC(=O)N1CCCC1c1nc(C2CN(S(=O)(=O)c3cccnc3)C2)no1 (centres undefined) | -
CCOCc1nc(C2CCCN(C(=O)Cc3cccc(C)c3)C2)no1 (centres undefined) | -
SMILES | Pf Dd2 inh
CC(C)N(Cc1ccccc1)C(=O)CN1C(=O)CSc2ccc(S(=O)(=O)N3CCCC3)cc21 | 7.94µM
CCN(CC)CCNC(=O)c1ccc2c(c1)N(S(C)(=O)=O)CC2 | -
O=C1NCCOCCCN(C(=O)Nc2ccc3c(c2)OCCO3)[C@H]2CCCC[C@@H]12 | -
COC(=O)[C@@H]1Cc2c([nH]c3ccccc23)[C@H]2C[C@H](NCCN3CCOCC3)C[C@@H](c3ccc(F)cc3)N21 | 11µM
COCCOc1cc(C)c2c(c1C)C[C@H](C(C)C(=O)N1CCOCC1)CC2 (some centres undefined) | -
COCCn1nnnc1C1CC2(CCOCC2)C(=O)N1Cc1ccc(F)cc1 (centres undefined) | -
Cc1cn2nc(C(=O)N3CCCC3)cc2c(N(C)Cc2ccccc2)n1 | -
Cc1cnc(C(=O)N[C@@H]2CCC[C@@H]2C(=O)NCc2ccccc2C)cn1 | -
COCCN1C[C@H]2CN(C(=O)c3ccc4c(c3)OCO4)CCN2C1=O | -
CCOc1ccc(NC(=O)Cn2c(C)ccc(NC(=O)Nc3ccc(C)cc3)c2=O)cc1 | -
COc1ccc2c(c1)CCc1sc(NC(=O)c3ccc(Br)cc3)nc1-2 | -

Bioassay records deposited in PubChem BioAssay by National Center for Advancing Translational Sciences (NCATS).
